# High-throughput results as filed in PubChem BioAssay.
# miR-122 inh = miR-122 suppressors via Renilla sensor increase, primary screen, cell-based, Huh7 psiCHECK-miR122, Renilla luciferase, single point; 48 h; activation, % at 12.5 µM; 340,000 compounds, 0.14% hits;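 active = mean activation of 30% or more, with every replicate also reaching 30%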;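 also: higher luciferase signal means stronger suppression of miR-122 activity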
# Numbers stand for hits; . = inactive. This excerpt belongs to a sample that is enriched for hits.
SMILES,miR-122 inh
C[C@H](CO)N1C[C@H](C)[C@@H](CN(C)C(=O)Cc2ccccc2)Oc2cc(C#Cc3ccccc3F)ccc2S1(=O)=O,.
CC(=O)N(C)C[C@H]1[C@H](c2ccc(-c3cccnc3)cc2)[C@@H](CO)N1C(=O)C1CC1,.
C[C@H](O)C#Cc1ccc2c(c1)O[C@H](CN(C)CC1CCOCC1)[C@@H](C)CN([C@H](C)CO)S2(=O)=O,.
CN1C(=O)c2cc(NC(=O)c3ccc(C(F)(F)F)cc3)ccc2OC[C@@H]2O[C@H](CC(=O)NCc3ccc4c(c3)OCO4)CC[C@@H]21,33
CCC(=O)N(C)C[C@@H]1Oc2ncc(C#CC3(O)CCCC3)cc2C(=O)N([C@@H](C)CO)C[C@H]1C,.
COc1cccc(NC(=O)N(C)C[C@@H]2Oc3cc(-c4cccc(C(=O)N(C)C)c4)ccc3S(=O)(=O)N([C@@H](C)CO)C[C@H]2C)c1,.
CCCC#Cc1ccc2c(c1)O[C@@H](CN(C)C(=O)NCCC)[C@H](C)CN([C@@H](C)CO)S2(=O)=O,.
C[C@H]1CN([C@@H](C)CO)C(=O)c2cc(-c3ccccc3F)cnc2O[C@H]1CN(C)Cc1ccccc1F,.
Cc1ccccc1NC(=O)Nc1ccc2c(c1)C(=O)N(C)[C@H]1CC[C@@H](CC(=O)NCC3CC3)O[C@H]1CO2,.
O=C(c1cc([N+](=O)[O-])ccc1N1CCOCC1)N1CCN(c2ccccc2)CC1,.
COc1ccccc1-c1ccc2c(c1)O[C@@H](CN(C)C(=O)Nc1ccccc1)[C@H](C)CN([C@H](C)CO)S2(=O)=O,.
CCCNC(=O)N(C)C[C@H]1Oc2ncc(/C=C/c3ccccc3)cc2C(=O)N([C@@H](C)CO)C[C@@H]1C,.
C[C@H](CO)N1C[C@H](C)[C@H](CN(C)C(=O)Nc2cccc3ccccc23)Oc2ncc(-c3cc4ccccc4o3)cc2C1=O,.
C[C@@H]1CN([C@H](C)CO)C(=O)c2cc(C#CCC3CCCC3)cnc2O[C@@H]1CN(C)Cc1ccccn1,.
C[C@@H]1CN([C@H](C)CO)S(=O)(=O)c2ccc(C3=CCCCC3)cc2O[C@@H]1CN(C)Cc1ccccc1,.
COc1ccc(-c2cnc3c(c2)C(=O)N([C@@H](C)CO)C[C@H](C)[C@@H](CN(C)C(=O)Cc2ccccc2)O3)cc1,.
C[C@H]1CN([C@@H](C)CO)C(=O)c2cc(-c3ccncc3)cnc2O[C@@H]1CN(C)C(=O)C1CCOCC1,.
C[C@@H]1CN([C@@H](C)CO)S(=O)(=O)c2ccc(C#CC3(O)CCCC3)cc2O[C@H]1CN(C)C(=O)Nc1ccc(F)cc1,.
COc1ccccc1-c1ccc2c(c1)O[C@H](CN(C)C(=O)Nc1ccccc1)[C@@H](C)CN([C@@H](C)CO)S2(=O)=O,.
CN1C(=O)c2cc(NC(=O)Cc3ccccc3)ccc2OC[C@@H]2O[C@H](CC(=O)NCC3CC3)CC[C@@H]21,.
CCC(=O)N(C)C[C@H]1Oc2ncc(C#C[C@H](C)O)cc2C(=O)N([C@@H](C)CO)C[C@H]1C,.
CNC[C@H]1Oc2cc(C#Cc3cccc(F)c3)ccc2S(=O)(=O)N([C@@H](C)CO)C[C@H]1C,.
C[C@@H]1CN([C@@H](C)CO)C(=O)c2cccc(NC(=O)Nc3ccccc3)c2O[C@H]1CN(C)Cc1ccc(C(F)(F)F)cc1,.
C[C@H]1CN([C@@H](C)CO)S(=O)(=O)c2ccc(C#CCC3CCCC3)cc2O[C@@H]1CN(C)C(=O)c1ccccn1,.
CC(C)C#Cc1ccc2c(c1)O[C@@H](CN(C)Cc1ccccn1)[C@H](C)CN([C@@H](C)CO)S2(=O)=O,.
SMILES,miR-122 inh
CCCNC(=O)N1C[C@@H]2[C@H](c3ccccc31)[C@@H](CO)N2C(=O)C1CCOCC1,39
C[C@H](CO)N1C[C@H](C)[C@@H](CN(C)C(=O)C2CCOCC2)Oc2ncc(-c3ccncc3)cc2C1=O,.
COc1cccc(S(=O)(=O)N(C)C[C@H]2Oc3ncc(C#CCC(C)C)cc3C(=O)N([C@H](C)CO)C[C@H]2C)c1,.
CCCNC(=O)NC[C@@H]1[C@@H](c2ccc(C3=CCCC3)cc2)[C@@H](CO)N1C(=O)CC,.
CCCC#Cc1cnc2c(c1)C(=O)N([C@H](C)CO)C[C@H](C)[C@H](CN(C)C(=O)C1CC1)O2,.
C[C@@H]1CN([C@H](C)CO)S(=O)(=O)c2ccc(C#CC3(O)CCCC3)cc2O[C@@H]1CN(C)C(=O)Nc1ccc(F)cc1,.
COC(=O)c1ccc2c(c1)C(C)(C)C(/C=C/c1ccc(OC)c(OC)c1OC)=[N+]2C,40.4
C[C@H]1CN([C@@H](C)CO)S(=O)(=O)c2ccc(C#CC(C)(C)O)cc2O[C@H]1CN(C)CC1CC1,.
CCCCNC(=O)Nc1nnc(-c2ccc(OCC)cc2)o1,36
COCC(=O)Nc1ccc2c(c1)C(=O)N(C)C[C@H](OC)[C@@H](C)CN(C(=O)COC)[C@@H](C)CO2,.
CO[C@H]1CN(C)C(=O)c2cc(NC(C)=O)ccc2OC[C@H](C)N(C(=O)c2ccccc2)C[C@@H]1C,.
C[C@@H]1CN([C@H](C)CO)S(=O)(=O)c2ccc(C#C[C@@H](C)O)cc2O[C@@H]1CN(C)C,.
C[C@@H]1CN([C@H](C)CO)S(=O)(=O)c2ccc(C#Cc3ccc(F)cc3)cc2O[C@H]1CN(C)S(C)(=O)=O,.
O=C(Nc1ccccc1F)N1C[C@H]2[C@@H](c3ccccc31)[C@@H](CO)N2C(=O)c1ccc(F)cc1,.
C[C@@H]1CN([C@@H](C)CO)C(=O)c2cccc(NC(=O)c3ccc(-c4nccs4)cc3)c2O[C@@H]1CN(C)Cc1ccc(C(=O)Nc2ccccc2N)cc1,.
OCc1ccc(-c2nn(Cc3ccccc3)c3ccccc23)o1,54
CC(=O)Oc1ccc2c(c1)C(=O)c1ccccc1CO2,35
Cc1cc(C)cc(NS(=O)(=O)c2ccc(NC(=S)NC(=O)c3cccs3)cc2)c1,.
O=C1/C(=C/c2ccncc2)CCC/C1=C\c1ccncc1,78
OC(CNCCC1C=Nc2ccccc21)Cn1c2ccc(Cl)cc2c2cc(Cl)ccc21 (configuration not stated),55
C[C@@H]1CN([C@H](C)CO)S(=O)(=O)c2ccc(C#Cc3ccncc3)cc2O[C@@H]1CN(C)C(=O)Nc1ccc2c(c1)OCO2,49.2
C[C@H](O)C#Cc1cnc2c(c1)C(=O)N([C@H](C)CO)C[C@H](C)[C@H](CN(C)C(=O)CN(C)C)O2,.
CO[C@@H]1CN(C)C(=O)c2cc(NC(=O)Cc3ccccc3)ccc2OC[C@H](C)N(C)C[C@H]1C,.
O=C(CCCCCN1C(=O)c2ccccc2C1=O)NCc1ccccn1,35.5
C[C@H](CO)N1C[C@H](C)[C@@H](CN(C)C(=O)C2CCCCC2)Oc2ncc(C3=CCCC3)cc2C1=O,.
SMILES,miR-122 inh
COC(=O)c1nn(-c2ccccc2)c(Sc2ccc(Cl)cc2)c1/C=N/O,36
C[C@@H]1CN([C@@H](C)CO)C(=O)c2cc(-c3ccc(F)cc3)cnc2O[C@H]1CN(C)C(=O)c1ccccn1,.
C[C@@H]1CN([C@H](C)CO)C(=O)c2cc(C#Cc3cccc(F)c3)cnc2O[C@@H]1CN(C)C(=O)C1CC1,.
COc1cc(/C=C2/CCC/C(=C\c3cc(O)c(OC)c(Cl)c3)C2=O)cc(Cl)c1O,.
C[C@@H]1CN([C@H](C)CO)S(=O)(=O)c2ccc(-c3cncnc3)cc2O[C@H]1CN(C)Cc1ccccn1,.
C[C@H](CO)N1C[C@H](C)[C@H](CN(C)C(=O)Nc2ccccc2)Oc2cc(C#Cc3ccccc3)ccc2S1(=O)=O,.
O=C(Nc1ccccc1F)N1[C@H](CO)[C@@H]2c3ccccc3NC[C@@H]21,41.7
